Test [1] has as its system Plasmodium falciparum Sir2 (PF13_0152, Sir2A). As to the kind of experiment: Plasmodium falciparum Sir2A binding compounds – biochemical, small-molecule microarray, 635 nm fluorescence, primary screen (AID 1098).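 Note: score merges spot fluorescence intensity with its signal-to-noise ratio.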 To be noted: fluorescence 635 nm, higher = more signal.
Test [2] can be described thus: probe aDKK1 binding to arrayed compounds – biochemical, biotinylated probe, 635/667 nm fluorescence, primary screen (AID 1099).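 Note: score merges 667nm spot fluorescence with signal to noise across triplicate slides.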 To be noted: small-molecule microarray, higher = more signal.
Test [3] is described as follows: probe aCHRDL2 binding to arrayed compounds – biochemical, biotinylated probe, 635/667 nm fluorescence, primary screen (AID 1100). To be noted: small-molecule microarray, higher = more signal.
Test [4] is described as follows: change in splice reporter luminescence, either direction, cell-based, HEK293, spliceosome inhibition project, primary screen (AID 1101).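 Note: HEK293 cells carrying a splicing-competent luciferase reporter gene; test concentration not given here.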 The note with it: HEK293 splicing luciferase reporter, 24 h, higher = more signal, called active from +8 up or from −8 down. On the technique in general: A reporter such as luciferase makes a cellular process visible.
Test [5] addresses Fibroblast growth factor 10 (Homo sapiens) (UniProt O15520). As to the kind of experiment: compounds binding fibroblast growth factor 10 – biochemical, small-molecule microarray, 635 nm fluorescence, primary screen (AID 1102). To be noted: FGF10 binding, fluorescence 635 nm, higher = more signal.
Test [6] concerns glycogen synthase kinase-3 (GSK3A per assay name; protocol says GSK3B). As to the kind of experiment: compounds binding glycogen synthase kinase-3 – biochemical, small-molecule microarray, 635 nm fluorescence, GSK3A, primary screen (AID 1103). Note: the record names both GSK3A and GSK3B. The note with it: fluorescence 635 nm, higher = more signal.
For test [7], the target named is Epidermal growth factor receptor (Homo sapiens) (UniProt P00533). As to the kind of experiment: compounds binding epidermal growth factor receptor – biochemical, small-molecule microarray, 635 nm fluorescence, primary screen (AID 1104).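 Note: score merges 667 nm emission intensity with spot signal to noise over triplicate slides.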 To be noted: EGFR binding, higher = more signal.
Epidermal growth factor receptor (Homo sapiens), sequence (P00533 whole entry, looked up): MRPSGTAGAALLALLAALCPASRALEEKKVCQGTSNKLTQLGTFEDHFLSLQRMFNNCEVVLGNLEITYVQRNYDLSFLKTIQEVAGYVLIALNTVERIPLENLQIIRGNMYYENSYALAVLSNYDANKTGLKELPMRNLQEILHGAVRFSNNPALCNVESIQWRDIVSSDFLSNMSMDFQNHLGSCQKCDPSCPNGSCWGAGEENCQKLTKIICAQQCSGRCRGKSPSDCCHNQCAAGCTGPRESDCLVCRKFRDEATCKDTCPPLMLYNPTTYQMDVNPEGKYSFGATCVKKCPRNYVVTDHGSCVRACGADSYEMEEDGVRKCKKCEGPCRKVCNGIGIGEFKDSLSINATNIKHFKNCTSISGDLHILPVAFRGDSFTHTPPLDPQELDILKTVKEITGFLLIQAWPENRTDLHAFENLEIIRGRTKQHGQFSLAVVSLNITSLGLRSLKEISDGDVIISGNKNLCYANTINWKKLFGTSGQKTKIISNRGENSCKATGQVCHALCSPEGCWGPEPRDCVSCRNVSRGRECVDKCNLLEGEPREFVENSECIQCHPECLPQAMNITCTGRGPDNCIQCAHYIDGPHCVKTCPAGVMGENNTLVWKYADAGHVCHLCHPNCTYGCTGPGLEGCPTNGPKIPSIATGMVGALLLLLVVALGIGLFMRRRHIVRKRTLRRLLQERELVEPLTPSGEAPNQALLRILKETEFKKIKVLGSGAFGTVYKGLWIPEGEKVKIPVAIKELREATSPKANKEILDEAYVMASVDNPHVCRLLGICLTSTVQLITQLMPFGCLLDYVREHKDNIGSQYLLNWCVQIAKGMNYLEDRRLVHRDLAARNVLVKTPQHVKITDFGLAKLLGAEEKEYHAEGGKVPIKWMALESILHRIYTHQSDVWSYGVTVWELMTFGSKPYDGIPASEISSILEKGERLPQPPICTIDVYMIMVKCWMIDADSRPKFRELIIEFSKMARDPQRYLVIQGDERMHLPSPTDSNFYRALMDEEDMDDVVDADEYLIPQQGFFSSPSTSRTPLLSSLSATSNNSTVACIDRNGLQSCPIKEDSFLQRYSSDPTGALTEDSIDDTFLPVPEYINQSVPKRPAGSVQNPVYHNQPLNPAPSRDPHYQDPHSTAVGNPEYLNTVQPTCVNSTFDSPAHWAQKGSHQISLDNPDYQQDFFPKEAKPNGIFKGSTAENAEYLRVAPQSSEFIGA
For test [8], the target named is Follistatin-related protein 3 (Homo sapiens) (UniProt O95633). As to the kind of experiment: compounds binding follistatin-related protein 3 – biochemical, small-molecule microarray, 635 nm fluorescence, primary screen (AID 1105).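 Note: score merges emission near 667 nm and signal to noise per printed spot across three slides.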 To be noted: FSTL3 binding, higher = more signal.
Follistatin-related protein 3 (Homo sapiens), sequence (O95633 whole entry, looked up): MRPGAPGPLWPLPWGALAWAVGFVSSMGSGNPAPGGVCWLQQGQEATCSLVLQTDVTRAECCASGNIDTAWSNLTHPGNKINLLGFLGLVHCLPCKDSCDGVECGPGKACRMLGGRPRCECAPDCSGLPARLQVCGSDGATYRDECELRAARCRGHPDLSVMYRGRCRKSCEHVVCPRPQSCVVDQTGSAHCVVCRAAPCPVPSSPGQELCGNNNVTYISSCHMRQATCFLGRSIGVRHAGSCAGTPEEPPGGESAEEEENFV
For test [9], the target named is Dickkopf-related protein 1 (Homo sapiens) (UniProt O94907). As to the kind of experiment: small molecules binding DKK1 protein – biochemical, small-molecule microarray, 635 nm fluorescence scan, primary screen (AID 1106).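 Note: score merges emission near 667 nm with signal to noise over three replicate slides.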 The note with it: higher = more signal.
Dickkopf-related protein 1 (Homo sapiens), sequence (O94907 whole entry, looked up): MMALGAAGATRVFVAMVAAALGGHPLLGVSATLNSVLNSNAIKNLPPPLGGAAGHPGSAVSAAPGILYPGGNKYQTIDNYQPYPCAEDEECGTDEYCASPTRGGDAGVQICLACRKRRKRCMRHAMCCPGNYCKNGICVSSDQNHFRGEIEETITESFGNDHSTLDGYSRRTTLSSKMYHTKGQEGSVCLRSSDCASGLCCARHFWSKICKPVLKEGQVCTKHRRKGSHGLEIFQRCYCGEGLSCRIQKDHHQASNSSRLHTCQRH
Test [10] concerns Inhibin beta A chain (activin A). As to the kind of experiment: small molecules binding activin A – biochemical, small-molecule microarray, 635 nm fluorescence scan, primary screen (AID 1107).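 Note: mouse activin A protein probed at 4.33 µg/mL on printed slides; score merges bound-protein fluorescence near 667 nm with spot signal-to-noise.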 The note with it: INHBA, higher = more signal.
Test [11] concerns Human papillomavirus type 1a protein E7 (residues 44-93). As to the kind of experiment: small molecules binding HPV E7 44-93 – biochemical, small-molecule microarray, residues 44-93, 635 nm fluorescence, primary screen (AID 1108).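 Note: E7 fragment applied at 1 µg/mL in TBST for 1 h at 4 C; score combines spot fluorescence with its signal to noise ratio.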 To be noted: fluorescence 635 nm, higher = more signal.
Test [12] can be described thus: hepatitis C replication reporter changes, two-sided – Huh7 cells, luciferase reporter, HCV replication inhibitor project, primary screen (AID 1109).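 Note: huh7 hepatoma cells harbouring a luciferase neomycin HCV replicon reporter; luciferase luminescence as measure of HCV replicon replication; test concentration not given here.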 To be noted: Huh7 HCV replicon luciferase reporter, 48 h; higher = more signal.
Test [13] deals with Left-right determination factor 2 (Homo sapiens) (UniProt O00292). As to the kind of experiment: small molecules binding LEFTY2 protein – biochemical, small-molecule microarray, 635 nm fluorescence scan, primary screen (AID 1110). The note with it: higher = more signal.
Left-right determination factor 2 (Homo sapiens), sequence (O00292 whole entry, looked up): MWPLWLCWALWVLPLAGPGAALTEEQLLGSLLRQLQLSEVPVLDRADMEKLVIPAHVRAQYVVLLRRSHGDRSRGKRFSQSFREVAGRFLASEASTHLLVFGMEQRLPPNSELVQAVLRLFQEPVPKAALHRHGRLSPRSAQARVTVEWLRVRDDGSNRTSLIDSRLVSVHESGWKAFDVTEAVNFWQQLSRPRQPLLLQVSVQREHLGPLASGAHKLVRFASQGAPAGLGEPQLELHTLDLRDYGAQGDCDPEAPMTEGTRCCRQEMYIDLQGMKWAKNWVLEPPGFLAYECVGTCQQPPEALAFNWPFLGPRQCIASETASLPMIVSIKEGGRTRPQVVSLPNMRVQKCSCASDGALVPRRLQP
Test [14] concerns the target Calmodulin-1 (Homo sapiens) (UniProt P0DP23). As to the kind of experiment: small molecules binding calmodulin-1 with EGTA – biochemical, small-molecule microarray, Cy5-labelled CALM1, profiling panel (AID 1111).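 Note: labelled calmodulin applied in Tris saline Tween buffer holding calcium plus EGTA and DTT.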 To be noted: Cy5-CALM1 binding fluorescence, higher = more signal.
Test [15] has the same target. As to the kind of experiment: small molecules binding Ca-loaded calmodulin-1 – biochemical, small-molecule microarray, Cy5-labelled CALM1, plus calcium, artefact control for SMM control-protein annotation, profiling panel (AID 1112).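 Note: score merges spot fluorescence with signal to noise from triplicate slides.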 The note with it: Cy5-CALM1 binding fluorescence, higher = more signal.
Test [16] is described as follows: probe aWnt5a binding to arrayed compounds – biochemical, biotinylated probe, 635/667 nm fluorescence, primary screen (AID 1113).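 Note: score merges 667 nm fluorescence intensity with signal-to-noise per printed feature.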 The note with it: small-molecule microarray, higher = more signal.
Test [17] can be described thus: probe aShh binding to arrayed compounds – biochemical, biotinylated probe, 635/667 nm fluorescence, primary screen (AID 1114).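 Note: probe is biotin-labelled aShh protein from a stem cell growth factor screen; measures binding of labelled protein to compounds printed on the slide; score merges feature fluorescence at 667 nm with signal-to-noise.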 The note with it: small-molecule microarray, higher = more signal.
Test [18] in a line: probe aNog binding to arrayed compounds – biochemical, biotinylated probe, 635/667 nm fluorescence, primary screen (AID 1115).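 Note: probe is biotinylated aNog protein used at 0.15 µg/mL for 1 h at 4 C; z-score combines 667 nm fluorescence of each spot with its signal to noise.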 The note with it: small-molecule microarray, higher = more signal.
The target in test [19] is Torsin-1A-interacting protein 1 (Homo sapiens) (UniProt Q5JTV8). As to the kind of experiment: compound microarray binding of lysate hLAP1 – cell lysate, small-molecule microarray, COS7 lysate, 635/667 nm fluorescence, primary screen (AID 1116). To be noted: 635 nm fluorescence, higher = more signal.
Torsin-1A-interacting protein 1 (Homo sapiens), sequence (Q5JTV8 whole entry, looked up): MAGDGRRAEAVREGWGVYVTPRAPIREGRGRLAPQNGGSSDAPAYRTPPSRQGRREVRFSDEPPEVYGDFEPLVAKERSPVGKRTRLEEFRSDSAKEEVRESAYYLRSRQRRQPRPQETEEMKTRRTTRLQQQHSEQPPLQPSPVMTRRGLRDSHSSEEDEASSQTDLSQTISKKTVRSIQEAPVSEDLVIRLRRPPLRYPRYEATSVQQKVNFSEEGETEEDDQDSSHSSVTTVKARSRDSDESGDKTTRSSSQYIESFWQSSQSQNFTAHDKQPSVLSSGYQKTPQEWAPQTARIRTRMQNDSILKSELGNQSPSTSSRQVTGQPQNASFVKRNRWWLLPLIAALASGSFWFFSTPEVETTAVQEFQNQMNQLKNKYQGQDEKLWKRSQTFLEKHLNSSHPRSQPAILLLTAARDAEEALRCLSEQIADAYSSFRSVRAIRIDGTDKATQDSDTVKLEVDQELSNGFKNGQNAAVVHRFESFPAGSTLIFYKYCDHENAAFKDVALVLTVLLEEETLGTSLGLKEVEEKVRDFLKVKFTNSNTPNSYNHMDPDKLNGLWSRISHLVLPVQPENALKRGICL
Test [20] addresses Alpha-bungarotoxin (Bungarus multicinctus) (UniProt P60615). As to the kind of experiment: compounds binding labelled alpha-BTX control protein – biochemical, small-molecule microarray, Alexa647 label, 635/667 nm fluorescence, artefact control for SMM control protein annotation, profiling panel (AID 1117). The note with it: alpha-BTX-A647 binding fluorescence, higher = more signal.

Calls of active or inactive are those of the source.

Fibroblast growth factor 10 (Homo sapiens), sequence (O15520 whole entry, looked up): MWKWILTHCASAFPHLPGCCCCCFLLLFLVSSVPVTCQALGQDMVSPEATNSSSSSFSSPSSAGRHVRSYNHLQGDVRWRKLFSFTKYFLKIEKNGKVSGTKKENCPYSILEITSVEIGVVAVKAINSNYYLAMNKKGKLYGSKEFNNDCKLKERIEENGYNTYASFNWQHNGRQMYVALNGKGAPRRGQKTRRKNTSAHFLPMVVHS
Alpha-bungarotoxin (Bungarus multicinctus), sequence (P60615 whole entry, looked up): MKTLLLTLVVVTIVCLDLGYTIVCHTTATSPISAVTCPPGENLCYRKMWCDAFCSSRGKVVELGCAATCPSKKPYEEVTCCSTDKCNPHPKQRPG

As for `NC(=O)NCC#Cc1ccc2c(c1)[C@]1(C(=O)N2)[C@H](C(=O)NC[C@H](O)c2ccccc2)[C@H]2C(=O)O[C@H](c3ccccc3)[C@H](c3ccccc3)N2[C@@H]1c1ccccc1OCCO`, the composite z-score in test [1] is 1.3; in test [2], -0.0611; in [3], 0.729; in [5], 0.588; in test [6] it was -0.425; in test [7] it was 0.143. Moreover, the composite z-score was -0.0845 in test [8]; -1.04 in [9]; 0.286 in test [10]; 1.41 in [11]; -0.914 in test [13]; 0.103 in test [14]. Besides, the composite z-score in [15] was -0.134; in [16] it was -0.139; in test [17], -0.301; in [18], 0.665; in [19], 0.433; in test [20] it was 3.26. Moreover, the z-score is -0.416 (inactive) in test [4] and -1.49 in test [12].
Regarding `COC(=O)[C@@]1(Cc2ccc(OC)cc2)[C@H]2c3cc(C(=O)N(C)C)n(CCSCCO)c3C[C@H]2CN1C(=O)c1ccccc1`, the composite z-score was 0.403 in test [1]; 1.14 in test [2]; 1.16 in test [3]; 0.448 in test [5]; 0.528 in [6]; -0.263 in test [7]. For the same compound, the composite z-score was 0.413 in [8]; -0.796 in test [9]; 0.737 in test [10]; 1.39 in [11]; -0.675 in test [13]; 2.02 in test [14]. In addition, the composite z-score in test [15] is 0.954; in test [16], 0.149; in [17], 0.234; in [18], -0.553; in test [19], 0.904; in test [20], 0.569. In addition, the z-score in test [4] is -2.69 (inactive); in [12], -1.41.
Turning to `COc1ccc(C(=O)Nc2cccc(CN3C(=O)[C@@]4(O[C@@H](CC(=O)N5Cc6ccccc6C[C@H]5CO)[C@H]([Si](C)(C)c5ccc(OC)cc5)[C@H]4C)c4ccccc43)c2)cc1`, the composite z-score in test [1] is 1.42; in test [2], -0.287; in test [3], -0.0642; in test [5], 0.639; in test [6] it was 0.363; in test [7], 0.978. The composite z-score in test [8] is 1.24; in test [9] it was 1.11; in [10], 0.551; in test [11] it was -0.296; in test [13] it was 0.904; in [14], -0.0023. Besides, the composite z-score in [15] is -0.68; in test [16] it was -0.0643; in test [17], 0.353; in [18] it was 0.118; in test [19] it was 0.965; in [20], 1.27. Further, the z-score in test [4] was -1.14 (inactive); in [12], -3.74.
`COC(=O)[C@@]1(Cc2ccc(F)cc2)[C@H]2c3cc(C(=O)N(C)C)n(CCCNc4ccc(C(F)(F)F)cc4Cl)c3C[C@H]2CN1C(=O)c1ccccc1`: the composite z-score in test [1] is 1.08; in [2] it was 1.4; in test [3], 1.38; in test [5] it was 0.808; in test [6], 1.29; in [7], -0.19. In addition, the composite z-score in [8] was 1.2; in test [9] it was -0.667; in test [10], -0.0131; in [11], 1.4; in test [13], -0.385; in test [14] it was 2.36. Also, the composite z-score in test [15] came out at 1.31; in test [16], 0.284; in test [17] it was 0.391; in [18], 1.53; in [19], 1.37; in test [20], 1.85. Further, the results for the z-score in test [4] and in [12] were -1.75 (inactive) and -2.38, respectively.
In the case of `CN(C)CCCN1C(=O)[C@@]2(c3ccc([N+](=O)[O-])cc3)CC(=O)N(C3CCCCC3)[C@@H]2c2ccc(CO)cc21`, the composite z-score in test [1] is -0.34; in test [2], -0.0972; in [3], 0.196; in test [5], 0.835; in [6], -0.808; in [7], 0.108. Further, the composite z-score was -0.0207 in test [8]; -0.162 in test [9]; 0.731 in test [10]; -0.274 in test [11]; 0.0478 in [13]; -0.126 in test [14]. In addition, the composite z-score in test [15] was -0.361; in [16] it was -0.104; in [17], -0.304; in test [18] it was -0.118; in test [19], -1.4; in test [20] it was 0.25. Besides, the z-score in test [4] is -0.447 (inactive); in [12], -0.493.
As for `CCCCCCCCCCC(O)C1C=CC2C(=O)N(c3ccccc3)C(=O)C2N1Nc1ccc([N+](=O)[O-])cc1` (stereo not given), the composite z-score in test [1] is 1.34; in test [2], -0.101; in test [3], 0.584; in [5], 0.668; in test [6], 1.29; in [7] it was 0.352. Besides, the composite z-score is 1.01 in test [8]; 0.0052 in [9]; 0.559 in test [10]; 1.41 in test [11]; -0.193 in test [13]; 1.01 in [14]. The composite z-score was 0.496 in [15]; -0.0263 in test [16]; -0.0146 in test [17]; 1.1 in test [18]; -0.105 in test [19]; 1 in test [20]. Besides, the values for the z-score in [4] and in [12] were 0.823 (inactive) and -2.47, respectively.

The values above are taken from PubChem BioAssay.
